In the library only some 1.7% were active in any assay of this set; here they are far more common.
GLP1R cytotox – qHTS of GLP-1 Receptor Inverse Agonists: Cytotox Screen | 410,000 tested, 0.13% active | Potency, µM (top dose mostly 38.3 µM), for the others: top-dose activity change, negative = inhibition, usual class: inhibitors | HEK293 cAMP-luciferase reporter cells, luminescence, 24 h;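 note: loss of luciferase light is scored as toxicity; % is set by controls: 0 for no effect and ±100 for the full control effect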
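MLSMR compounds, 24 hr on cells at 37 deg C/5% CO2; luminescence after luciferase reagent (12 min RT). Inhibition counted as the undesired cytotoxic outcome.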
GLP1R ag – qHTS of GLP-1 Receptor Agonists; Glucagon-like peptide 1 receptor (Homo sapiens), P43220; HEK293 GLP-1R CRE-luciferase, luminescence, 4-6 h; cells express a hypersensitive GLP-1R form; Potency, µM (top dose mostly 45.6 µM), for the others: top-dose activation, most hits filed as activators; 380,000 tested, 0.007% active; note: % of control where 0% means no effect
Target sequence (P43220 whole entry, looked up): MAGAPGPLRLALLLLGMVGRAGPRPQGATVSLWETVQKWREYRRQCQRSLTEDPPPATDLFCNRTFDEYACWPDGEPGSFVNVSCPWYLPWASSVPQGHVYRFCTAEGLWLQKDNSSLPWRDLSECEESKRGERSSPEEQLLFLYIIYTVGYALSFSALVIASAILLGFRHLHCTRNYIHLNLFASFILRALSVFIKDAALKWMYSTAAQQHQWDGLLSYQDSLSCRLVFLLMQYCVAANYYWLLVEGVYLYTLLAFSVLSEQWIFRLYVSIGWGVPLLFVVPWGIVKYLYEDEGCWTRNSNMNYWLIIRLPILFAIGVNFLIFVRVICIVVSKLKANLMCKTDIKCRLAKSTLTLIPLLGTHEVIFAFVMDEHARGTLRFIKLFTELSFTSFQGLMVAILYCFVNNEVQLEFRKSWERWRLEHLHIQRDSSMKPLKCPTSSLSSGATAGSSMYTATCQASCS
GLP1R inv ag – qHTS of GLP-1 Receptor Inverse Agonists (Inhibition Mode) | Glucagon-like peptide 1 receptor (Homo sapiens), P43220 | HEK293 GLP-1R CRE-luciferase, luminescence, 24 h; GLP-1R form is constitutively active | Potency, µM (series often up to 38.3 µM), inactives show top-dose activity change, negative = inhibition, usual class: inhibitors | 410,000 tested, 1.6% active | AID 624417, 2012; note: % is set by controls: 0 for no effect and ±100 for the full control effect; nearly all actives have a fitted effect of over 55% in size
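qHTS in 1536-well format: reporter HEK293 cells expressing constitutive GLP-1R activity in DMEM + 10% Nu serum, 24 hr with compounds at 37 deg C, luminescence read after 12 min with detection reagent.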
PTHR1 agonist – qHTS for PTHR1 Agonists: Primary Screen; 410,000 tested, 0.075% active; HEK293 GP2 PTHR1 cells, GloSensor cAMP luminescence, 1 h; Potency, µM (series often up to 115 µM), without a hit: at the top dose activation, actives largely listed as activators; note: nearly all actives have a fitted effect of over 55% in size
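HEK-293-derived GP2 cells expressing PTHR1 and a GloSensor cAMP reporter, 3,000/well, plated overnight, given luciferin plus IBMX (each 0.5 mM as added) for 1 h at 37 °C, then compound for 1 h at 37 °C. Luminescence was read after 15 min at room temperature.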
RGS4 inh – Inhibitors of Regulator of G Protein Signaling (RGS) 4: qHTS; AID 504845, 2011; Regulator of G-protein signaling 4 (Homo sapiens), P49798; Transcreener GDP fluorescence polarization, RGS4-accelerated GTP hydrolysis; Potency, µM (doses to about 114 µM), inactives show at the top dose activity change, negative = inhibition, hits mostly inhibitors; 390,000 tested, 0.039% active; note: % is set by controls: 0 for no effect and ±100 for the full control effect; nearly all actives have a fitted effect of over 75% in size
Target sequence (P49798 whole entry, looked up): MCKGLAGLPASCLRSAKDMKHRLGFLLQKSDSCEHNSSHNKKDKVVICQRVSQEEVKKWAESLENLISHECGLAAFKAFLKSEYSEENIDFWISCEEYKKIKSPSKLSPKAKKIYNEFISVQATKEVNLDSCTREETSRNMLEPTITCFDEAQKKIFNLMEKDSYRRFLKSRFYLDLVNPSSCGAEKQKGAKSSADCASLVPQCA
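MLSMR compounds (23 nl, pin-transferred) preincubated 10 min at room temperature with a 500nM (2x) first reagent, then RGS4 at 900nM (2x) plus Transcreener GDP mix added; fluorescence polarization (620/688 nm) read before and after 90 min at 30 °C.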
Starred values were filed as active, the others as inactive; i = inactive; ? = inconclusive; · = not tested or not shown; ! = not active in a repeat; [ ] = another dose, or the depositor's remark. Calls come from the whole dose curve; as a rule, active = well fitted curve in the direction sought with a large enough effect; inconclusive = small, poorly fitted or top-dose-only effect, or another doubt; inactive = no such curve, though single readings can be large; an effect the other way counts as inactive or inconclusive. Potency is the fitted concentration of half-maximal effect.

SMILES	GLP1R cytotox	GLP1R ag	GLP1R inv ag	PTHR1 agonist	RGS4 inh
S=C1NCCc2ccc(Cl)cc2C1c1ccccc1Cl (stereo not given)	?	-2%	?	-93%	-8%
CCOC(=O)COc1ccc([N+](=O)[O-])cc1-c1ccnc2cc(-c3ccc(Cl)cc3)nn12	-4%	-2%	0%	i	3%
CC(C)C(=O)NC(=S)Nc1ccc(S(=O)(=O)NC2CCCCC2)cc1	1%	4%	10µM*	-23%	-16%
NNc1nc2ccccc2nc1C(F)(F)F	-3%	0%	-6%	29%	?
COC(=O)c1cn(C(=O)c2ccc(C)cc2C)c2ccccc12	-12%	0%	5µM*	-34%	22%
COCCN(C(=O)c1ccccc1F)c1nc(-c2ccc(OC)cc2)cs1	15%	19%	10µM*	-18%	-8%
Cc1ccc(Nc2nc(NCc3ccco3)c3ccccc3n2)cc1	?	4%	2.5µM*	-32%	-22%
O=C(Nc1cc(S(=O)(=O)N2CCCCCC2)ccc1OCC(F)(F)F)c1cnccn1	14%	2%	-20%	i	-12%
O=C(CN1C(=O)C2CCCCC2C1=O)Nc1ccc(OC(F)F)c(Cl)c1 (stereo not given)	-8%	-4%	?	-51%	5%
N#CC1C(=O)c2ccccc2C1c1ccccc1 (stereo not given)	?	-24%	?	-23%	?
COc1ccc(N(Cc2ccccc2)C(=O)c2nc(SC)ncc2Cl)cc1	4%	·	11µM*	-7%	1%
Cc1nn(CC(=O)OCC(=O)c2ccccc2)c(C)c1[N+](=O)[O-]	-9%	0%	3%	1%	-17%
COc1cccc(CNc2ccc3nc(-c4ccc(N)cc4)c(OC)n3n2)c1	·	·	·	·	38µM*!
Cc1ncsc1C(=O)N1N=C2/C(=C/c3ccc(N4CCOCC4)cc3)CCCC2C1c1ccc(N2CCOCC2)cc1 (stereo not given)	-23%	21%	-5%	-6%	-25%
CN(C)CCOC1=Cc2ccccc2Sc2ccc(Cl)cc21	·	20%	·	·	·
CCN(CC)CCNC(=O)CCc1c(C)nc2c(c(C)nn2-c2ccc(C)cc2)c1C	?	0%	1.6µM*	-40%	-28%
C=CCC[C@@H](Cc1ccc(F)cc1)C(=O)OC[C@@H](Cc1c[nH]c2ccccc12)NC(=O)[C@H](CC=C)CC(=O)N(CCO)Cc1ccccc1	-1%	-7%	?	i	-14%
Cc1ccc(NC(=O)NCC2CCN(Cc3cccc(Cl)c3)CC2)cc1Cl	?	3%	2.2µM*	-8%	-14%
CCN1CC(CN(C)Cc2nc(-c3ccc(OC)c4ccccc34)oc2C)CC1=O (stereo not given)	?	15%	10µM*	-2%	-1%
O=C(NCCc1ccc(C(F)(F)F)cc1)C1COc2ccccc2O1 (stereo not given)	-3%	8%	?	i	4%
CCOC(=O)N1CCN(C(=O)Cn2nc(-c3ccc(Cl)cc3)ccc2=O)CC1	-11%	-4%	?	-10%	-22%
COC(=O)[C@@]12C[C@@H](CC(=O)NCc3ccc(C)o3)C(=O)N(CCc3ccc(OC)c(OC)c3)C1=CCC(C)(C)C2	1%	·	-18%	-77%	·
CC1(C(=O)NS(=O)(=O)Cc2ccccc2)CCN1C(=O)Cc1cc(F)ccc1F (stereo not given)	-6%	-7%	11%	-19%	·
Cc1ccccc1OCC(=O)NCC(=O)OCc1cccc2ccccc12	·	·	·	·	-2%
COc1cc(C(=O)Nc2ccc(-c3cc(C(F)(F)F)nn3-c3ccccc3)cc2)cc(OC)c1OC	-6%	·	7.9µM*	i	7%
SMILES	GLP1R cytotox	GLP1R ag	GLP1R inv ag	PTHR1 agonist	RGS4 inh
CC1CCN(c2ccc(C(=O)Nc3ccc4c(c3)OCO4)cc2[N+](=O)[O-])CC1	-25%	1%	6.3µM*	-36%	-1%
Cc1oc2c(c1C(=O)c1ccccc1)C(=O)C(=O)c1ccccc1-2	?	-51%	4.5µM*	-12%	?
Cc1ccc2ncc(C(=O)c3ccc(C)c(C)c3)c(S(=O)(=O)c3ccc(F)cc3)c2c1	-17%	·	13µM*	-24%	0%
Cc1ccc(N(C)S(=O)(=O)c2cccc(C(=O)NCC(c3ccco3)N3CCCC3)c2)cc1 (stereo not given)	3%	-4%	10µM*	-16%	8%
O=C(Nc1cc(Cl)cc(Cl)c1)c1cccc(OC(F)F)c1	-26%	-4%	13µM*	-31%	3%
CN(CCOc1ccc(Cl)cc1)C(=O)c1cccc(S(=O)(=O)N2CCN(c3ccc(F)cc3)CC2)c1	-5%	14%	4µM*	-12%	-7%
COc1ccc(/C=N/Nc2nc(Nc3ccccc3)nc(N3CCCC3)n2)cc1[N+](=O)[O-]	?	14%	8%	-20%	-12%
CCN1C(=O)c2ccccc2S(=O)c2ccc(C(=O)N3CCN(c4ccccc4OC)CC3)cc21 (stereo not given)	-4%	0%	-6%	-40%	-11%
Cc1ccc(C(=O)NCCSc2c(C)[nH]c3ccccc23)cc1[N+](=O)[O-]	12%	-5%	10µM*	-28%	-6%
CC(C)(CO)Cc1cc(C(C)(C)C)c(O)c(C(C)(C)C)c1	-23%	?	7.1µM*	-55%	?
CC(C)c1ccc(S(=O)(=O)N2CCN(C(=O)CCNC(=O)Nc3ccccc3)CC2)cc1	4%	-7%	?	-7%	6%
CC(C)CC(NS(=O)(=O)c1ccccc1)C(=O)O (stereo not given)	1%	-9%	4%	i	16%
CC(C)(C)NC(=O)C(c1ccnc2ccccc12)n1c(=O)c(-c2ccccc2)nc2ccccc21 (stereo not given)	-11%	·	?	-19%	·
Cc1ccc(C2c3[nH]c4ccccc4c3CCN2C(=O)c2ccc(N(C)C)cc2)cc1 (stereo not given)	-6%	·	?	-2%	-22%
CC(NC(=O)CSc1nc(C2CC2)n(-c2ccccc2)n1)c1ccco1 (stereo not given)	-5%	3%	-25%	-47%	6%
Clc1ncnc2[nH]ccc12	7%	11%	23%	?	14%
COc1ccc(-c2csc(NC(=O)C3CCN(c4ncnc5sc(C)c(C)c45)CC3)n2)cc1OC	?	10%	7.1µM*	-30%	10%
Cc1ccc(CNC(=O)[C@H]2O[C@@H](n3ccc(N)nc3=O)[C@H](O)[C@@H]2O)o1	-16%	-6%	26%	?	·

Source: PubChem BioAssay (National Center for Advancing Translational Sciences (NCATS))
